# Test results as given in PubChem BioAssay AID2284418 (EPA ToxCast).
# Records with an inconclusive call do not appear. Calls of active or inactive are those of the source. How the source made its calls: active means hit-call score of the fitted dose curve at least 0.9, where 1 is the maximum; inconclusive means response in the unintended direction; inactive means score below 0.9.
# System: SRY-box transcription factor 17 (SOX17) Protein Expression, Deisenroth Lab, SOX17 (gene 64321)
# Experiment: CCTE_Deisenroth_DEVTOX-GLR_Meso_SOX17: CCTE's DevTox GLR-Meso Assay Evaluation of SRY-box transcription factor 17 (SOX17) Protein Expression, Deisenroth Lab
# Procedure: CCTE_Deisenroth_DEVTOX-GLR_Meso assay is a cell-based, multiplex-readout assay that uses RUES2-GLR, a human pluripotent cell line, with measurements taken at 48 hours after chemical dosing in a 384-well microplateCCTE_Deisenroth_DEVTOX-GLR_Meso_SOX17 is 1 of 4 assay components calculated from the CCTE_Deisenroth_DEVTOX-GLR_Meso assay and it measures an the percentage of cells in an endoderm state. Using a type of inducible fluorescent protein reporter, gain-of-signal activity can be used to understand changes in gene expression with fluorescent microscopy. The percentage of SOX17+ cells are determined by calculating the number of SOX17+ cells divided by cell count. To generalize the intended target to other relatable targets, this assay component is annotated to the transcription factor intended target family, where the subfamily is SRY-related HMG-box.Data from the assay component CCTE_Deisenroth_DEVTOX-GLR_Meso_SOX17 was analyzed as 1 assay endpoint. The endpoint is the percent SOX17+ cell population minus the 0.2% DMSO control in the CCTE_Deisenroth_DEVTOX-GLR_Meso assay. This assay endpoint can be referred to as a secondary readout since this assay has produced multiple assay endpoints where this one serves as a measure of endoderm differentiation.
# All assay protocols are aligned to the DevTox GLR-Endo assay workflow. Cells are seeded into 384-well microplates for 24 hours prior to initiating differentiation in defined media for a total duration of 48 hours. A total of two chemical exposures are administered in 24-hour intervals during the 48-hour differentiation period. At the assay termination point, cells are fixed and stained with a fluorescent dye demarcating the nucleus. High-content imaging is used to acquire brightfield and fluorescent channel images across 5 fields per well. Cell identification and mean biomarker fluorescence intensities are calculated with image analysis software to determine the total cell counts for viability assessment and the biomarker expression frequency for each lineage-dependent assay. A typical experimental design tests a 10-point concentration series (1 nM - 200 uM) for 28 compounds in single technical replicate. Assay plate controls include non-differentiated pluripotent cells (baseline control), lineage-specific differentiated cells (differentiation control), and DMSO solvent exposed differentiated cells (solvent control). Experiments typically comprise a minimum of four experimental replicates (n=4).
Compound,AC50,outcome
O=C1NC(=O)C(c2ccccc2)(c2ccccc2)N1,146 µM (active),
Nc1nc2ncc(CNc3ccc(C(=O)N[C@@H](CCC(=O)O)C(=O)O)cc3)nc2c(=O)[nH]1,,inactive
CC/C(=C(/CC)c1ccc(O)cc1)c1ccc(O)cc1,6.47 µM (active),
CC1=C(/C=C/C(C)=C/C=C/C(C)=C/C(=O)O)C(C)(C)CCC1,22 µM (active),
O=c1[nH]cc(F)c(=O)[nH]1,22.6 µM (active),
Nc1cccc2c1C(=O)N(C1CCC(=O)NC1=O)C2=O (centres undefined),,inactive
O=C1CCC(N2C(=O)c3ccccc3C2=O)C(=O)N1 (centres undefined),,inactive
CC1=C(/C=C/C(C)=C/C=C/C(C)=C\C(=O)O)C(C)(C)CCC1,30.2 µM (active),
CCN(CC)CCNC(=O)c1c(C)[nH]c(/C=C2\C(=O)Nc3ccc(F)cc32)c1C,0.8 µM (active),
O=C1NS(=O)(=O)c2ccccc21,,inactive
CC(C)(c1ccc(O)cc1)c1ccc(O)cc1,142 µM (active),
CCCC(CCC)C(=O)O,,inactive
CN(Cc1cnc2nc(N)nc(N)c2n1)c1ccc(C(=O)N[C@@H](CCC(=O)O)C(=O)O)cc1,0.0944 µM (active),
CS(=O)(=O)OCCCCOS(C)(=O)=O,107 µM (active),
